Results filed as inconclusive are left out. The source made the active and inactive calls. How the source made its calls: active means hit-call score of the fitted dose curve at least 0.9, where 1 is the maximum; inconclusive means response in the unintended direction; inactive means score below 0.9.

Peroxisome proliferator-activated receptor gamma (Homo sapiens), sequence (P37231 whole entry, looked up): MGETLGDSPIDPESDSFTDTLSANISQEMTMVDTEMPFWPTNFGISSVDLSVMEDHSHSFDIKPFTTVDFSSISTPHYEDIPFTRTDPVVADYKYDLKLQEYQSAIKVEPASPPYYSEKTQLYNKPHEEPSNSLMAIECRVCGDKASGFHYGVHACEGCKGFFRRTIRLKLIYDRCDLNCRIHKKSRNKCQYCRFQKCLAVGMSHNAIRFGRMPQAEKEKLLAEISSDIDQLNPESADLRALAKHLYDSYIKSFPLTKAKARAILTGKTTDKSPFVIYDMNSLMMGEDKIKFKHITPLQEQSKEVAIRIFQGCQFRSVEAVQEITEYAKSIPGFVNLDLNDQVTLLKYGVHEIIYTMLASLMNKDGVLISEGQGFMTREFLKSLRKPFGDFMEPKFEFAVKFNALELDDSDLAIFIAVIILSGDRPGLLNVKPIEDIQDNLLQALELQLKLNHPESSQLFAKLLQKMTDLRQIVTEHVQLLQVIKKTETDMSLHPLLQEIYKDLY
Retinoic acid receptor alpha (Homo sapiens), sequence (P10276 whole entry, looked up): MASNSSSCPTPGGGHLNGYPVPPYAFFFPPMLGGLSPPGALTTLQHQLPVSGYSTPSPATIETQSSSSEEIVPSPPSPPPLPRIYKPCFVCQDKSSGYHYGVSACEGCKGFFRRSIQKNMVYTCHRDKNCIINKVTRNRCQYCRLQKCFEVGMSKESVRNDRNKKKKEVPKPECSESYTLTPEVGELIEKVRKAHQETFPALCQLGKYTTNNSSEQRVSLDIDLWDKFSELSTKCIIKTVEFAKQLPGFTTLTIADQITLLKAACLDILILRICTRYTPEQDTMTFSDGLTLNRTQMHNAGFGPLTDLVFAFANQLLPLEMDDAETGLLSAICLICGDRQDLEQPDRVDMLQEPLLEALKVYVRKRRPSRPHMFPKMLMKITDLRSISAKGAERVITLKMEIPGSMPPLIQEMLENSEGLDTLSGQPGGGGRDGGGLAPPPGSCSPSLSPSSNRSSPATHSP

For one experiment, the target named is PGR (gene 5241) (UniProt P06401). As to the kind of experiment: NVS_NR_hPR: NovaScreen (NVS) Nuclear Receptor Binding Assay for human Progestron Receptor (PR) (AID 2283360).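 Further: active means loss of bound radioligand signal versus DMSO baseline.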 An outline of the steps: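 Cell-free radioligand binding using receptor protein extracted from T47D cells, read by scintillation counting 18 hours after dosing. Loss of signal relative to DMSO baseline indicates displacement; primary screen single concentration 25 uM in duplicate, actives followed in concentration series.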
PGR (gene 5241), sequence (P06401 whole entry, looked up): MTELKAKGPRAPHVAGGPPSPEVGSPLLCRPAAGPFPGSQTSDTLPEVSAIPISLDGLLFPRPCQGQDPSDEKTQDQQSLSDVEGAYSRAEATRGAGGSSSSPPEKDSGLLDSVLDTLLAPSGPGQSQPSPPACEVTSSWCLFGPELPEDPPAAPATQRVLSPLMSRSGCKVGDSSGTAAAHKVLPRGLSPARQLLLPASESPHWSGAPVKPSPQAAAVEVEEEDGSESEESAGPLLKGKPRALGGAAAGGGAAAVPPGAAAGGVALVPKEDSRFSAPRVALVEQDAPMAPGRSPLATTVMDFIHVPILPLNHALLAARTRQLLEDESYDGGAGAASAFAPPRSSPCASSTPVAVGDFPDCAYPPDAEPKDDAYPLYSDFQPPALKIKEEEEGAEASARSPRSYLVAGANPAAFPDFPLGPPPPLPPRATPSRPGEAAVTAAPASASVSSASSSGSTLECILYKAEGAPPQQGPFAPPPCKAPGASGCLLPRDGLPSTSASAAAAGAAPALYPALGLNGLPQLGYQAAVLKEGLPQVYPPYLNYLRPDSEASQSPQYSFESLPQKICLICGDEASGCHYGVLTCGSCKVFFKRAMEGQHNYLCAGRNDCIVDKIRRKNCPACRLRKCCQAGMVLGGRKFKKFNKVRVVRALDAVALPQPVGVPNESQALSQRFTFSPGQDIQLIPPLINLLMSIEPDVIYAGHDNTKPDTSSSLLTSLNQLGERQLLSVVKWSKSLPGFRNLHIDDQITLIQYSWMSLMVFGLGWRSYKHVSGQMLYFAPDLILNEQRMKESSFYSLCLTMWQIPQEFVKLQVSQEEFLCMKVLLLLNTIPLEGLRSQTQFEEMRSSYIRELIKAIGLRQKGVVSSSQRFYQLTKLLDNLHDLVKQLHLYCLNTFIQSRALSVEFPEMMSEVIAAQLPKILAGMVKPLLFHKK
On to `CC(C)(C)c1ccccc1OP(=O)(Oc1ccccc1)Oc1ccccc1`, for which the molecule was called inactive. Regarding `Nc1cc2c3c(c1)C(c1ccccc1)=N[C@@H](NC(=O)c1cccnc1)C(=O)N3CC2`, the molecule was classed as inactive. In the case of `CCOP(=S)(Oc1ccc([N+](=O)[O-])cc1)c1ccccc1` (stereo not given), the molecule was called inactive.

Consider `CSC(C)(C)C=NO`, for which the result was inactive. Same read-out and setting: the result for `CCCCN(CCCC)SN(C)C(=O)Oc1cccc2c1OC(C)(C)C2` reads “inactive”. Still for that read-out and setting: the result for `CC(Cl)CN(C)C` (stereo not given) reads “inactive”.

In another experiment the target is Retinoic acid receptor alpha (Homo sapiens) (UniProt P10276). As to the kind of experiment: NVS_NR_hRARa_Agonist: NovaScreen (NVS) Nuclear Receptor Binding Assay for human Retinoic Acid Alpha Receptor Agonism (RAR) (AID 2283361). An outline of the steps:
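Readout is time-resolved fluorescence resonance energy transfer after a 2 h exposure of cell-free extracted receptor protein. Initial testing used 25 uM in duplicate, with concentration-response follow-up for active chemicals.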
As for `c1ccc2c(c1)Nc1ccccc1S2`, the outcome was inactive.

In the case of `Cc1cccc(N)c1`, the molecule was classed as inactive. Take `CCCCOCCOP(=O)(OCCOCCCC)OCCOCCCC`: the outcome was inactive. The same measure, in the same setting: the result for `CCCCc1ccc(O)cc1` reads “inactive”.

The target of another experiment is Nuclear receptor subfamily 1 group I member 2 (Homo sapiens) (UniProt O75469). Description: NVS_NR_hPXR: NovaScreen (NVS) Nuclear Receptor Binding Assay for human Pregnane X Receptor (PXR) (AID 2283365).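 Further: a drop in FRET signal versus DMSO baseline means the compound binds.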 An outline of the steps: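 Human PXR binding measured by TR-FRET in a cell-free format, 2 h exposure. Single-concentration duplicates at 25 uM preceded concentration-response retests of actives; endpoint fitted positively relative to DMSO, loss of signal indicating binding.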
Nuclear receptor subfamily 1 group I member 2 (Homo sapiens), sequence (O75469 whole entry, looked up): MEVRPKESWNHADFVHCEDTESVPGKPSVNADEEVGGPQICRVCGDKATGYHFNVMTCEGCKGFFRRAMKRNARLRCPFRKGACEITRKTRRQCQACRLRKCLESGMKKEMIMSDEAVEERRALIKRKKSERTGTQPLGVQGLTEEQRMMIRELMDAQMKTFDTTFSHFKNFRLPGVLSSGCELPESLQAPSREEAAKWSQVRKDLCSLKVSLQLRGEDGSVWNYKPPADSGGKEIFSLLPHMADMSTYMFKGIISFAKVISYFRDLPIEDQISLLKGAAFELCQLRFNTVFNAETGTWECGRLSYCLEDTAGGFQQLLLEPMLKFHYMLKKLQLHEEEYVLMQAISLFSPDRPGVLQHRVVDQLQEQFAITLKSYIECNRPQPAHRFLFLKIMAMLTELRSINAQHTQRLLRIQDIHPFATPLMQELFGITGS
Regarding `CCCCCCCc1ccc(O)cc1`, the result was inactive. `CCCCN(CC)C(=O)SCCC`: the result was inactive. Same read-out and setting: then `CCCCN(CCCC)N=O`, with “inactive”. Turning to `CC1(C)CN=C(NN=C(/C=C/c2ccc(C(F)(F)F)cc2)/C=C/c2ccc(C(F)(F)F)cc2)NC1`, the AC50 is 7.48 µM (active). For the molecule `O=P(OCC(Br)CBr)(OCC(Br)CBr)OCC(Br)CBr` (stereo not given), the AC50 was 0.423 µM (active). Regarding `CC(C)(C)N(NC(=O)c1ccc(Cl)cc1)C(=O)c1ccccc1`, the molecule was classed as inactive. Consider `CCCCOCCOP(=O)(OCCOCCCC)OCCOCCCC`, for which the AC50 was 5.67 µM (active). Consider `CO/N=C(/C(=O)OC)c1ccccc1COc1ccccc1C`, for which the outcome was inactive. The same measure, in the same setting: the result for `OCC1CO1` (stereo not given) reads “inactive”.

Consider `O=NN1CCCC1`, for which the molecule was classed as inactive.

For a further experiment, the target named is guinea pig Sigma Receptor, Non-selective Binding, SIGMAR1 (gene 100135589) (UniProt Q60492). Description: NVS_OR_gSIGMA_NonSelective: NovaScreen (NVS) Nuclear Receptor Binding Assay for guinea pig Sigma Receptor, Non-selective Binding (AID 2283367). The procedure, abridged: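 gp brain membr., radioligand displacement, 1 h, filtration + scint. counting; DMSO = baseline; 25 uM x2 primary, conc.-response confirm.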
guinea pig Sigma Receptor, Non-selective Binding, SIGMAR1 (gene 100135589), sequence (Q60492 whole entry, looked up): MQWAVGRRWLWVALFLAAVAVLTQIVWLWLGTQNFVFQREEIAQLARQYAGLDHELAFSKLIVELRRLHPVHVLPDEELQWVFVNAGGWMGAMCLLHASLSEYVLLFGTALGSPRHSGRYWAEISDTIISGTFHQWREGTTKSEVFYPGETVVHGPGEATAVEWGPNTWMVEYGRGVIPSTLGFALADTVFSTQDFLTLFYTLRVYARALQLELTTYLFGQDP
As for `CCCCN(CCCC)N=O`, the AC50 was 25 µM (active). Consider `c1ccc2c(c1)Nc1ccccc1S2`, for which the molecule was called inactive. The same measure, in the same setting: then `O=C(O)C(Cl)Cl`, with “inactive”.

Take `CCCCN(CCCC)SN(C)C(=O)Oc1cccc2c1OC(C)(C)C2`: the AC50 was 4.72 µM (active). As to `CCN(CC)c1ccccc1`, the call was inactive.

For a further experiment, the system named is guinea pig Dopamine Transporter (DAT), gene 100714898. Description: NVS_TR_gDAT: NovaScreen (NVS) Transporter Assay for guinea pig Dopamine Transporter (DAT) (AID 2283369).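 Further: active compounds lower bound radioligand signal relative to DMSO.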 The procedure, abridged:
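Radioligand displacement on membranes from guinea pig striatum, 2 h exposure, bound label counted by filtration and scintillation. Tested at 25 uM in duplicate, then actives in concentration series to 50 uM; DMSO as negative control.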
Consider `CCC(C)(C)c1ccc(O)cc1`, for which the AC50 was 17.3 µM (active).

As to `CSC(C)(C)C=NO`, the call was inactive. As for `CC(C)Nc1ccc(Nc2ccccc2)cc1`, the AC50 was 25 µM (active).

On to `CC(C)(C)c1ccc(O)cc1`, for which the outcome was inactive. Regarding `O=P(Oc1ccccc1)(Oc1ccccc1)Oc1ccccc1`, the AC50 was 18.8 µM (active).

The next experiment has as its target Peroxisome proliferator-activated receptor gamma (Homo sapiens) (UniProt P37231). As to the kind of experiment: NVS_NR_hPPARg: NovaScreen (NVS) Nuclear Receptor Binding Assay for human Peroxisome Proliferator-activated Receptor gamma (PPARg) (AID 2283370). The procedure, abridged:
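Fluorescence polarization readout of ligand binding to extracted human PPARg, measured at 2 h. Duplicate single-point screen at 25 uM, then concentration-series retesting; activity defined as signal loss versus DMSO.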
`O=S(=O)(c1ccc(O)cc1)c1ccc(O)cc1`: the molecule was called inactive.

With `CCCCCCCc1ccc(O)cc1`, the molecule was classed as inactive. Same read-out and setting: the result for `CCCCN(CC)C(=O)SCCC` reads “inactive”; that for `c1ccc2c(c1)Nc1ccccc1S2`, “inactive”. Regarding `CC1(C)CN=C(NN=C(/C=C/c2ccc(C(F)(F)F)cc2)/C=C/c2ccc(C(F)(F)F)cc2)NC1`, the molecule was classed as inactive. Still for that read-out and setting: the result for `CC(C)(C)OOC(C)(C)C` reads “inactive”; that for `CCOS(=O)(=O)OCC`, “inactive”. As for `CCNc1nc(Cl)nc(NC(C)(C)C)n1`, the half-maximal activity concentration (AC50) is 0.0134 µM (active).

Regarding `ClC1=C(Cl)C2(Cl)C3C(Cl)C(Cl)CC3C1(Cl)C2(Cl)Cl` (stereo not given), the outcome was inactive. As for `CSC(C)(C)C=NO`, the result was inactive. As for `O=c1ssc(Cl)c1Cl`, the molecule was classed as inactive.

Turning to `Nc1ccc2ccccc2c1`, the outcome was inactive.

For the molecule `CCOP(=S)(OCC)SCSCC`, the result was inactive. The same measure, in the same setting: the result for `CCCCN(CCCC)SN(C)C(=O)Oc1cccc2c1OC(C)(C)C2` reads “inactive”. The same measure, in the same setting: then `c1ccc(OP(Oc2ccccc2)Oc2ccccc2)cc1`, with “inactive”; and `CCOC(=O)c1ccccc1N`, with “inactive”.

Consider `ClC(Cl)c1ccccc1`, for which the molecule was called inactive. With `O=[N+]([O-])c1ccc(Cl)c(Cl)c1`, the AC50 was 9.12 µM (active). In the case of `O=P(Oc1ccccc1)(Oc1ccccc1)Oc1ccccc1`, the AC50 is 0.00229 µM (active). As to `O=NN1CCCC1`, the result was inactive.

Values taken from PubChem BioAssay (EPA / NIEHS).
